# Source: PubChem (National Center for Advancing Translational Sciences (NCATS))
# A selection: hits, their analogues and other compounds. The true share with any hit is near 18%.
# TGFb inhibitor = TGF-b pathway inhibition. HepG2 CAGA-GFP TGF-b/SMAD3 reporter, GFP fluorescence, 18 h; TGF-beta stimulated, 500 pg/mL final. Potency, µM (doses to about 46.1 µM), actives largely listed as inhibitors. 1.2% of 410,000 active. AID 588855; further: nearly all actives have a fitted effect of over 65% in size
#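 HEPG2 CAGA-GFP, 1000 cells/well; 2 h settle, 37 C; cpd via pin tool; TGF-b 500 pg/mL final; 18 h, 37 C; GFP imaging ex488/em500-530; %Activity normalised to -TGF-b and +DMSO controls; CRC fit, curve class.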
# DT40 TDP1 no CPT = qHTS for Inhibitors of human tyrosyl-DNA phosphodiesterase 1 (TDP1): qHTS in cells in absence of CPT; Potency, µM (top dose mostly 46.2 µM), most hits filed as inhibitors; AID 686978, 2013; 15% of 420,000 active; DT40 Tdp1-/- hTDP1 cells, no CPT, ATP luminescence, 48 h; further: nearly all actives have a fitted effect of over 55% in size
#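 Camptothecin absent (DMSO only). Human TDP1-complemented DT40 knockout cells, 400 cells/well, 37 °C for minimum 48 hr; ATP measured via CellTiter-Glo, 30 min dark incubation, luminescence.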
# TDP1 cell CPT = DT40-hTDP1 cell growth loss with CPT. Potency, µM (top dose mostly 46.2 µM), actives largely listed as inhibitors. chicken DT40 Tdp1-/-;hTDP1 cells + 20 nM CPT, ATP luminescence, 48 h. 12% of 420,000 active; further: nearly all actives have a fitted effect of over 55% in size
#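 Cell growth measured by CellTiter-Glo luminescence after a minimum 48 h, 37 C compound exposure with 20 nM CPT in Tdp1-knockout DT40 cells stably expressing hTDP1, seeded 400/well; qHTS titration format.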
# HepG2 viability = kills HepG2 cells in TGF-b inhibitor counter-screen. Potency, µM (highest dose often 46.1 µM), hits mostly cytotoxic. HepG2 CAGA-GFP viability, ATP luminescence, 18 h. 0.76% of 410,000 active
#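 HepG2 CAGA-GFP cells (1000/well, DMEM with 1% FBS) received compound, then TGF-beta at 500 pg/mL final, and were incubated 18 hours at 37 degrees C. Viability was read by CellTiter-Glo luminescence. Media-only wells were set as complete cell-killing and DMSO as no toxicity.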
# IL1B secr inh = blocks inflammasome-driven IL-1 beta release; THP-1 LPS/ATP IL-1B secretion, AlphaLISA, 16 h; hits give low values; activity change, % at 57.5 µM; 4.7% of 360,000 active; AID 743279; in the data active means activity change below about -50%; inconclusive means mostly about -30% to -49%
#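 Secreted IL-1B measured by AlphaLISA bead assay after 16 h compound exposure of THP-1 cells; compounds (final up to 57.5 uM) added 1 h before LPS (250 ng/mL) and ATP (1.25 mM) stimulation; lower signal means less secretion.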
# TDP1 inh = blocks human tyrosyl-DNA phosphodiesterase 1; Q9NUW8; recombinant TDP1, AlphaScreen DNA substrate cleavage; Potency, µM (series often up to 130 µM), most hits filed as inhibitors; 0.28% of 350,000 active; further: nearly all actives have a fitted effect of over 40% in size
# Target sequence (Q9NUW8 whole entry, looked up): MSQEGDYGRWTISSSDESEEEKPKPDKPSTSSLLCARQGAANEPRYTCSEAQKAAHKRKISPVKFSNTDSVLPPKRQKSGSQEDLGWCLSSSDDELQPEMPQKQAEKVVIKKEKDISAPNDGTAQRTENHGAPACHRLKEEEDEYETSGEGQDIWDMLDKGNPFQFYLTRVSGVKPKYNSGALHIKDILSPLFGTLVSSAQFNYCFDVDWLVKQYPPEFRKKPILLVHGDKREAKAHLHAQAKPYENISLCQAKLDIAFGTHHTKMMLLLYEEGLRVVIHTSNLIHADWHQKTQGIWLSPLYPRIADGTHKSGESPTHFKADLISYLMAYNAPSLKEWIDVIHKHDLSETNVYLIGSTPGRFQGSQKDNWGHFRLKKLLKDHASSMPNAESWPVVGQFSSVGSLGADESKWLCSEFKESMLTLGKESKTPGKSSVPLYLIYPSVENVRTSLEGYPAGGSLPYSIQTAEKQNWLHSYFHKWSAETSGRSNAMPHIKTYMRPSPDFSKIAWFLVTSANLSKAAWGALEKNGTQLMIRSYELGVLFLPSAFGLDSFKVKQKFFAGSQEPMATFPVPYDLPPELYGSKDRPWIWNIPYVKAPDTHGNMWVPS
#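 AlphaScreen read-out: signal falls as enzyme removes the 3' tyrosine-FITC from a 5'-biotinylated DNA oligo (15 nM, 5 min, RT). Enzyme was E. coli-made recombinant Tdp1 at 1 nM, exposed to compound for 15 min beforehand; beads 10 ug/ml, 10 min.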
# Hits are given with their value; 0 = inactive; ? = inconclusive; - = no result given; [ ] = dose if it differs, or a comment. Unless noted, the call rests on the fitted dose curve; in most records, active means well fitted curve in the direction sought with a large enough effect; inconclusive means small, poorly fitted or top-dose-only effect, or another doubt; inactive means no such curve, though single readings can be large; an effect the other way counts as inactive or inconclusive.
SMILES,TGFb inhibitor,DT40 TDP1 no CPT,TDP1 cell CPT,HepG2 viability,IL1B secr inh,TDP1 inh
COc1ccc(NC(=O)Cn2c(SCc3ccc(C)cc3)nc3cccnc32)cc1OC,?,1.6µM,2.3µM,0,-,0
CCc1ccc(S(=O)(=O)NCc2csc(C)n2)cc1,0,?,0,0,0,-
CC(Oc1cc2oc(=O)c3c(c2cc1Cl)CCC3)C(=O)NCCCN1CCOCC1 (stereo not drawn),0,0,0,0,0,0
COc1ccc([C@H]2/C=C\CN(C(=O)c3ccccc3)[C@@H](C)C(=O)N2Cc2ccc(F)cc2)cc1,0,23µM,?,0,0,-
Cc1ccc(S(=O)(=O)CC(O)COc2ccc(F)cc2Cl)cc1 (stereo not drawn),0,?,0,0,0,0
CCCCNc1nc(C)nc2c1nc(-c1ccccc1)n2CCN1CCCCC1,-,-,-,-,-,0
COc1ccc(CCNS(=O)(=O)c2csc(C(N)=O)c2)cc1OC,0,?,0,0,0,0
CC1CCc2sc(C(=O)NC3CCN(Cc4ccccc4)CC3)cc2C1 (stereo not drawn),0,13µM,20.6µM,0,-59.0,0
COC(=O)C1=C(C(=O)OC)SC(=C2C(=S)C(C)(C)N(C(=O)C3CC3)c3ccccc32)S1,?,?,?,0,-50.3,0
CC(=O)N1CCc2cc(S(=O)(=O)CCC(=O)Nc3ccccc3F)ccc21,0,0,0,0,0,0
Cc1cccc(NC(=O)COc2ccc(-c3nn(C)c(=O)c4ccccc34)cc2)c1,?,16µM,12µM,0,-52,0
COc1ccccc1CNc1ccnc(-c2ccccc2C(F)(F)F)n1,-,?,?,-,-,0
COc1ccc2c(CNCc3cccs3)c(C(=O)O)n(Cc3ccc(F)cc3)c2c1,0,9.2µM,18µM,0,-,0
Cc1nn(C)cc1C(=O)Nc1cc(Oc2ccc(Cl)cc2)cc([N+](=O)[O-])c1,0,?,?,0,0,0
Cc1csc(NC(=O)CSc2ncnc3ccccc23)n1,0,?,?,0,-89,0
CSc1ccc(S(=O)(=O)NCC(=O)OCC(=O)NCc2cccs2)cc1[N+](=O)[O-],0,0,0,0,-66,0
Cc1cccc(C(=O)Nc2ccccc2-c2nc(-c3ccccc3)no2)c1,0,0,0,0,-,0
Cc1ccc(SCC(=O)OCC(=O)N(C)C2CCS(=O)(=O)C2)cc1C (stereo not drawn),0,?,0,0,0,0
Cc1[nH]c2ccccc2c1C(=O)C(C)OC(=O)c1ccccc1NCCO (stereo not drawn),?,?,?,0,0,-
Cc1ccc(N2C(=O)C3C4C=CC(CNC(=S)N5CCN(c6cccc(C)c6)C(C)C5)(O4)C3C2=O)cc1 (stereo not drawn),0,4.61µM,9.2µM,0,0,0
CCC1CCc2sc(C(=O)NC3CCN(Cc4ccccc4)CC3)cc2C1 (stereo not drawn),0,13µM,20.6µM,0,-74.4,0[0.505 µM]
CCCN(CCC)Cc1c(C(=O)N/N=C/c2c[nH]c3ccccc23)nnn1-c1nonc1N,?,0,0,0,?,0
CCOC(=O)c1cccc(NS(=O)(=O)c2c(C)nc3sc(C)cn3c2=O)c1,?,23µM,13µM,0,-,0
Cc1ccccc1NC(=O)CSc1nnc(-c2ccoc2C)n1CCc1ccccc1,0,?,?,0,0,0
Cc1ccc(C2=NC3(CCCCC3)N=C2SCC(=O)Nc2ccc3c(c2)OCCO3)cc1,0,?,20.6µM,0,-93.2,0
SMILES,TGFb inhibitor,DT40 TDP1 no CPT,TDP1 cell CPT,HepG2 viability,IL1B secr inh,TDP1 inh
O=C(Oc1ccc2ccc(O)cc2c1)c1ccccc1Cl,0,0,0,0,0,-
Cc1ccc(Oc2ccc(NS(=O)(=O)c3cccc(C(=O)O)c3)cc2)cc1,0,7.3µM,0,0,0,0
CCCCC1=CC2=C(c3ccco3)C(=O)C(C)(OC(=O)c3ccc(OC)cc3)C(=O)C2=CN1CCCOC(C)C (stereo not drawn),0,6.5µM,5.2µM,0,0,0[12.3 µM]
Cc1cccc(-c2nc(CCNC(=O)COc3ccccc3)cs2)c1,0,?,?,0,-,0
OCCNCc1cccc(OCc2ccc(Cl)cc2)c1,0,?,?,0,-56.0,0
O=C(COC(=O)/C=C/C(=O)OCC(=O)Nc1ccccc1F)Nc1ccccc1F,?,?,?,0,-82.1,0
Cc1cccc(-n2c(SCC(=O)c3ccccc3)nnc2-c2ccc(Br)cc2)c1,0,18µM,16µM,0,-,0
NC(c1csc(NC(=O)c2cccc(OC(F)(F)F)c2)n1)c1ccccc1Cl (stereo not drawn),11.2µM,5.8µM,4.11µM,0,0,-
O=C(NCc1ccc(OC(F)(F)F)cc1)c1cccc2c1C(=O)c1ccc(N3CCC(Cc4ccccc4)CC3)cc1S2(=O)=O,0,5.2µM,8.2µM,0,0,0
COc1ccccc1NC(=O)/C(=C\c1cccnc1)NC(=O)c1ccc(C)cc1,0,0,0,0,0,0
O=C(CSc1nc2c([nH]c3ccccc32)c(=O)n1-c1cccc(C(F)(F)F)c1)N1CCc2ccccc21,0,8.2µM,7.31µM,0,-,0
Cc1ccccc1NC(=O)NCc1ccc2c(c1)OCO2,0,0,0,0,0,0
Cc1cc(NS(=O)(=O)c2ccc(NC(=O)c3ccc([N+](=O)[O-])c(Cl)c3)cc2)no1,0,0,0,0,0,0
C/C(=N\NC(=O)CNC(=O)c1ccccc1Br)c1ccco1,0,0,0,0,0,?
Cc1ccc(S(=O)(=O)N2c3ccccc3CC2C)cc1 (stereo not drawn),0,?,?,0,0,0
CC(C)Oc1ccc(CNC(=O)Cc2ccc(NC(=O)N3CCSc4ncccc43)cc2)cc1,0,16µM,16µM,0,-,0
Cc1nc2scc(C)n2c(=O)c1S(=O)(=O)Nc1ccc(OC(F)(F)F)cc1,0,15µM,21µM,0,0,0
O=C1CC[C@@H](C(=O)N[C@@H](Cc2cnc[nH]2)C(=O)N[C@@H](Cc2c[nH]c3ccccc23)C(=O)N[C@@H](CO)C(=O)N[C@@H](Cc2ccc(O)cc2)C(=O)O)N1,-,-,-,-,-,0
Cc1ccc(-c2nnc(CCC(=O)N(C)Cc3nccs3)o2)s1,0,21µM,0,0,0,0
O=C1C=C(c2ccc(OC(F)(F)F)cc2)C[C@@H](c2ccc(F)cc2)C1,0,?,?,0,0,0
Cc1ccc(C)c(NC(=O)COC(=O)c2cc(=O)c3ccccc3o2)c1,0,0,0,0,?,0
Cc1ccc(NC(=O)Nc2c[nH]c(=O)[nH]c2=O)c(Cl)c1,0,0,0,0,-,0
Cc1ccc(CNC(=O)c2ccc3c(c2)CCN3S(=O)(=O)c2ccccc2)cc1,0,?,?,0,-,0
CC(C)(C)c1ccc(OCc2ccc(C(=O)N/N=C/c3ccc(O)c(O)c3)cc2)cc1,?,1.5µM,1.3µM,0,0,0
